From the supplement of paper PMC10338343
± gives the standard deviation.

Columns and labels:
[1] = test system: MILI (PIWIL2) piRISC loaded with piRNA #1 (26 nt); test: pre-steady-state target cleavage rate (min^-1); guide: piRNA #1 5'p-UGAGGUAGUAGGUUGUAUAGUAUCCA; higher = faster piRNA-guided slicing of the target; details: auxiliary factor: 500 nM mouse GTSF1;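 note: 1 nM active piRISC with 0.1 nM target library at 33 °C single turnover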
Summary of the method: (§1)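 The pre-steady-state cleavage rate was calculated from a burst-and-steady-state fit. Data came from Cleave-'n-Seq, in which […] transcribed, DNA-blocked target RNA library was mixed with 1 nM active affinity-purified piRISC carrying one synthetic guide, with or without 500 nM GTSF1 partner protein, in HEPES–potassium acetate buffer at 33 °C for 0–8 or 0–960 min. Uncleaved targets were sequenced and normalised to depth and to weakly complementary targets, three trials were pooled, and k3 was capped at 0.0001 min^-1.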

[2] = test system: EfPiwi piRISC loaded with piRNA #1 (26 nt); test: pre-steady-state target cleavage rate (min^-1); auxiliary factor: 500 nM Ephydatia muelleri Gtsf1; guide: piRNA #1 5'p-UGAGGUAGUAGGUUGUAUAGUAUCCA; MIWI and MILI are mouse PIWI proteins and EfPiwi is from a freshwater sponge; tags in brackets are library labels; higher = faster piRNA-guided slicing of the target
Summary of the method: as §1

Sequence | pre-steady-state target cleavage rate [1] | pre-steady-state target cleavage rate [2]
GGAGACCUUAGUAUACAACCUACUACCUCA | 0.0889 ± 0.0097 | 0.0563 ± 0.02
GGAGACGAUACUAUACAACGUACUACGUCA | 0.00557 ± 0.0029 | 0.00379 ± 0.0014
GGAGUGGUUACUAUACAUCCUACUACCUCA | 0.295 ± 0.014 | 0.00608 ± 0.0026
GGAGACGAUACUAUACAACCUACUACCCA | 0.107 ± 0.024 | 0.00543 ± 0.0019
GGAGACCAUAGUAUACAACCUACUACCUCA | 0.118 ± 0.012 | 0.022 ± 0.0084
GGAGACGAUACUAAACAACCUACUACCUCA | 0.207 ± 0.016 | 0.0292 ± 0.012
GGAGUGGAUACUAUACAACCUAACUACCUCA | 0.0255 ± 0.0041 | 0.00456 ± 0.0023
GGAGACCUUACUGAUACAACCUACUACCUCA | 0.0968 ± 0.011 | 0.0403 ± 0.016
GGAGACCUAUGAAUACAACCUACUACCUCA [g2:g18:cont:t1A] | 0.00878 ± 0.0033 | 0.00706 ± 0.0032
GGAGAGGAUACUAUACAACCUACUACCUGCA | 0.137 ± 0.012 | 0.00613 ± 0.0026
GGAGACCUAACUAUACAACCUAUUACCUCA | 0.0965 ± 0.018 | 0.00738 ± 0.0043
GGAGACGAUACUAAACAACCUACUUCCUCA | 0.0843 ± 0.021 | 0.00245 ± 0.0022
GGAGACCUAACUAUACAACCUACUACCUCC [g2:g21:cont:t1C] | 0.175 ± 0.03 | 0.00701 ± 0.0033
GGAGACGAUACUAUACAACCUACAACCUGA | 0.0121 ± 0.0074 | 0.00441 ± 0.0022
GGAGUGGAUACUAUACUACCUACUUCCUCA | 0.0121 ± 0.0027 | 0.00222 ± 0.0021
GGAGUGGAUACUAUACAACCUACUACCUA | 0.103 ± 0.014 | 0.249 ± 0.092
GGAGAGGAAACUAUACUACCUACUACCUCA | 0.239 ± 0.025 | 0.00544 ± 0.0027
GGAGUGCUUACUAUACAACCUACUACCUCA | 0.162 ± 0.0091 | 0.0694 ± 0.025
GGAGUGGAUACUAUACAACCUACUACUCA | 0.0385 ± 0.0084 | 0.00563 ± 0.0029
GGAGACGAUACUAUACAACCGACUACCUCA | 0.00402 ± 0.0035 | 0.00284 ± 0.002

Sequence | pre-steady-state target cleavage rate [1] | pre-steady-state target cleavage rate [2]
GGAGACGAUACUAUACAACCUACAACCACA | 0.0888 ± 0.035 | 0.00436 ± 0.0022
GGAGACGAUACUAUACAACGUACAACCUCA | 0.0345 ± 0.0071 | 0.00279 ± 0.0018
GGAGACCUAUCUAUACAACCUAGUACCUCA | 0.0209 ± 0.0054 | 0.00361 ± 0.0027
GGAGACGAACUAUACAACCUACUACCUCA | 0.138 ± 0.012 | 0.0112 ± 0.0057
GGAGUGGUUACUAUACAACCUAGUACCUCA | 0.0547 ± 0.01 | 0.00359 ± 0.0015
GGAGACCAUACUAUACAACCUACUACCUCA [g2:g23:cont:t1A] | 0.178 ± 0.023 | 0.0141 ± 0.0046
GGAGUCGGAUACUAUACAACCUACUACCUCA | 0.187 ± 0.015 | 0.0621 ± 0.024
GGAGACGAUACUAUACUUCCUACUACCUCA | 0.242 ± 0.016 | 0.0109 ± 0.0064
GGAGAGGAUCCUAUACAACCUACUACCUCA | 0.164 ± 0.025 | 0.0886 ± 0.046
GGAGACGAAACUAUACAACCUACUACCUCA | 0.172 ± 0.022 | 0.0619 ± 0.022
GGAGACCUAUGUAUUACAACCUACUACCUCA | 0.0187 ± 0.0046 | 0.0036 ± 0.0033
GGAGACCAUAGAAUACAACCUACUACCUCA | 0.0281 ± 0.0057 | 0.00684 ± 0.0033
GGAGACGAUACUAUACAACCUCACUACCUCA | 0.00413 ± 0.0033 | 0.0049 ± 0.0024
GGAGACGAUACUAAACAAGCUACUACCUCA | 0.268 ± 0.016 | 0.00331 ± 0.0031
GGAGACGAUACUCAUACAACCUACUACCUCA | 0.198 ± 0.02 | 0.0151 ± 0.0063
GGAGAGGAUACUAUACAACCUACUACCCA | 0.0505 ± 0.014 | 0.0052 ± 0.0025
GGAGACCUUACUAUACAACCUGCUACCUCA | 0.0466 ± 0.0081 | 0.0174 ± 0.0079
GGAGACGAUACUAUACUACCUUCUACCUCA | 0.025 ± 0.0053 | 0.00418 ± 0.0025
GGAGACCUAUCUAUACAACCUACUACCGCA | 0.174 ± 0.021 | 0.0051 ± 0.0049
GGAGUGGAUACUAUUCAACCUACUAGCUCA | 0.0538 ± 0.0095 | 0.0025 ± 0.0021

Sequence | pre-steady-state target cleavage rate [1] | pre-steady-state target cleavage rate [2]
GGAGACCAUACUAUACUACCUAGUACCUCA | 0.0453 ± 0.0095 | 0.00377 ± 0.0033
GGAGUGGAAACUAUACUACCUACUACCUCA | 0.193 ± 0.016 | 0.00676 ± 0.0042
GGAGUGGAUACUAUACAACCUACACCUCA | 0.00292 ± 0.0021 | 0.00338 ± 0.0018
GGAGACCAUACUAUACAACCUACAUCCUCA | 0.1 ± 0.014 | 0.00325 ± 0.0028
GGAGACGAUACUAUACAACCUACUACCAGA | 0.125 ± 0.02 | 0.00503 ± 0.0015
GGAGACGAUACUAUACAACGUACUUCCUCA | 0.0234 ± 0.0059 | 0.00359 ± 0.0013
GGAGACCAUACUAUACAACCUACCUACCUCA | 0.129 ± 0.017 | 0.00424 ± 0.0022
GGAGUGGGUACUAUACAACCUACUACCUCA | 0.148 ± 0.01 | 0.00924 ± 0.0037
GGAGUGGAUACUAUACAACCUCCUACCUCA | 0.0339 ± 0.0035 | 0.0053 ± 0.0019
GGAGACCUAUGCAUACAACCUACUACCUCA | 0.0358 ± 0.0081 | 0.0042 ± 0.0037
GGAGACGUUACUAUACAACCUACUACCACA | 0.191 ± 0.016 | 0.00242 ± 0.0022
GGAGAGGAUACUAUACAACCUACUGACCUCA | 0.077 ± 0.013 | 0.00473 ± 0.002
GGAGUGGAUACUAUACAUCCUACUACGUCA | 0.0364 ± 0.0082 | 0.0038 ± 0.0013
GGAGUGGUUACUAUACAACCUACUUCCUCA | 0.0036 ± 0.002 | 0.0027 ± 0.0013
GGAGACCAUAUCUAUACAACCUACUACCUCA | 0.138 ± 0.015 | 0.124 ± 0.051
GGAGACCUUACUAUACAACCUACUACCUA | 0.152 ± 0.018 | 0.0485 ± 0.018
GGAGACCAUACUAUACAACCUACUGACCUCA | 0.0765 ± 0.017 | 0.0102 ± 0.0061
GGAGACCUUACUAGUACAACCUACUACCUCA | 0.0945 ± 0.0095 | 0.00695 ± 0.0046
